# The whole screen tested about 52,000 compounds, of which about 1,700 (3.3%) were called active. This excerpt belongs to a sample that is enriched for actives. Values without a mark were called inactive. Rule as the data show it: active = survival mostly below about 52% (no sharp cut-off); inactive = mostly above about 56%.
# Test system: Wild type
# Experiment: S. aureus survival, RN4220 and DeltatarO strains – OD600, teichoic acid synthesis inhibitors, primary screen (AID 463173)
# Settings: S. aureus RN4220 wild type/DeltatarO growth, OD600, 18 h, stronger effect = lower value, concentration not given here
row,Compound,survival
1,CCOC(=O)c1ccc(NC(=O)CSc2nc3c(cc2C#N)N2CCC3CC2)cc1,84%
2,CCCSc1nc2ccccc2c(=O)n1-c1ccccc1OC,-1% (active)
3,O=C1NC(=O)C(C(CC(=O)c2ccccc2)c2ccccc2)C(=O)N1 (stereo not drawn),116%
4,Cc1ccc(OCC(=O)Nc2ccc(Cl)cc2C(=O)c2ccccc2)cc1C,75%
5,N#Cc1cc2c(nc1SCC(=O)Nc1cccc(F)c1)C1CCN2CC1,-3% (active)
6,CCCOc1ccc(C2SCC(=O)Nc3c2c(C)nn3-c2cccc(C)c2)cc1OC (stereo not drawn),62%
7,Cc1cccc(NC(=O)Cn2cc(C(=O)c3ccccc3)c3ccccc32)c1C,71%
8,CC(c1ccccc1F)n1cc(C(=O)NC2CCCC2)nn1 (stereo not drawn),103%
9,CSc1ncc(C(=O)Nc2ccc(Cl)cc2C(=O)c2ccccc2)c(C)n1,88%
10,COc1ccc(CN2C(=O)CC(=O)NC2=S)cc1,107%
11,Cc1ccc(C)c(CN2C(=O)c3ccccc3Sc3ccc(C(=O)N4CCC5(CC4)OCCO5)cc32)c1,14% (active)
12,O=c1c2ccccc2nc(/C=C/c2ccccc2)n1-c1ccccc1F,97%
13,Cc1ccc(Cl)cc1NC(=O)N(Cc1ccc2c(c1)OCO2)C1CCN(Cc2ccccc2)CC1,14% (active)
14,O=C(COc1ccccc1)N1CCN(Cc2ccc(Br)cc2)CC1,100%
15,c1cc(C2CCNCC2)ccn1,104%
16,CCOc1ccc(CC2(CCc3ccncc3)C(=O)NC(=O)NC2=O)cc1,96%
17,N#Cc1cc2c(nc1SCC(=O)Nc1ccc(Cl)c(C(F)(F)F)c1)C1CCN2CC1,2% (active)
18,CN1C(=O)C(=Cc2ccco2)C(=O)N(C)C1=O,109%
19,CN1CCC2(CC1)CC(NC=O)c1ccccc1O2 (stereo not drawn),108%
20,Cc1ccccc1-n1c(/C=C/c2ccccc2F)nc2ccccc2c1=O,7% (active)
21,Cc1ccccc1-n1c(/C=C/c2c(C)[nH]c3ccccc23)nc2ccccc2c1=O,6% (active)

row,Compound,survival
1,O=C(Nc1ccc2c(c1)OCO2)c1cccn(Cc2ccc(F)cc2)c1=O,59%
2,CCCCn1c(=O)c(C(=O)NC)c(O)c2ccccc21,112%
3,Cn1c(=O)n(C)c2cc(CNCCc3ccc(F)cc3)ccc21,86%
4,Cc1cccc(CN2CCN(C(=O)COc3ccccc3)CC2)c1,108%
5,CC(C)(C)c1ccc(OCC(=O)Nc2ccc(Cl)cc2C(=O)c2ccccc2)cc1,63%
6,CCOc1nc(NCc2ccco2)nc(N2CC3CC(C2)c2cccc(=O)n2C3)n1 (stereo not drawn),104%
7,CN1CCc2c(C#N)c(Cl)nc(NCc3ccccc3)c2C1,103%
8,Cc1ccccc1-c1nc(CN2C(=O)CN=C(c3ccccc3)c3ccccc32)c(C)o1,2% (active)
9,CC(=O)c1ccc(NC(=O)c2sc3nc4c(cc3c2N)N2CCC4CC2)cc1,95%
10,Cc1ccc(NC(=O)N(Cc2ccc3c(c2)OCO3)C2CCN(Cc3ccccc3)CC2)cc1Cl,133%
11,Nc1c(C(=O)Nc2ccc(Br)cc2F)sc2nc3c(cc12)N1CCC3CC1,134%
12,CCCC1(CCC)C(=O)NC(=Nc2ccccc2)NC1=O,107%
13,CC(=O)N1CC(=O)Nc2ccc(F)cc2C1c1ccccc1 (stereo not drawn),82%
14,O=C(Nc1ccc(Cl)cc1C(=O)c1ccccc1)c1ccccc1Br,5% (active)
15,N#Cc1cc2c(nc1SCC(=O)Nc1ccc(F)c(Cl)c1)C1CCN2CC1,-2% (active)
16,CC(C)C(=O)c1cn(Cc2ccccc2C#N)c2ccccc12,115%
17,Nc1c2c(nc3sc4c(c13)CCCC4)CCCC2,118%
18,COc1ccc(-c2nc(CN3C(=O)CN=C(c4ccccc4)c4ccccc43)c(C)o2)cc1OC,96%
19,O=c1[nH]c2ccccc2c(=O)n1-c1ccc(Cl)c(Cl)c1,91%
20,Cc1oc(-c2ccc(Cl)cc2)nc1CN1C(=O)CN=C(c2ccccc2)c2ccccc21,80%
21,COc1ccc(CNCC(=O)N2CCC3(CC2)OCCO3)cc1,107%

row,Compound,survival
1,N#Cc1cccc(NC(=O)CSc2nc3c(cc2C#N)N2CCC3CC2)c1,76%
2,Cc1ccccc1-n1c(/C=C/c2ccc(O)cc2)nc2ccccc2c1=O,48%
3,CCc1ccc(OCC(=O)N2CCN(CCc3ccccn3)CC2)cc1,83%
4,Cc1ccc(-c2nc(CN3C(=O)CN=C(c4ccccc4)c4ccccc43)c(C)o2)cc1,72%
5,Cc1ccc(Cn2cccc(C(=O)Nc3cc(C)on3)c2=O)cc1,81%
6,O=C(Nc1ccccc1)N(Cc1ccc2c(c1)OCO2)C1CCN(Cc2ccccc2)CC1,78%
7,O=c1c2ccccc2nc(/C=C\c2ccccc2F)n1-c1ccc(O)cc1,73%
8,N#CC(C#N)=Cc1cc(Br)cs1,94%
9,CN(C)c1ccc(NC(=O)c2sc3nc4c(cc3c2N)N2CCC4CC2)cc1,114%
10,NC(=O)CN1C2CCC1CC(NC(=O)C1CC1)C2 (stereo not drawn),103%
11,COc1cc(OC)cc(C(=O)Nc2ccc(Cl)cc2C(=O)c2ccccc2Cl)c1,139%
12,COc1ccccc1C1SCC(=O)Nc2c1c(C)nn2-c1cccc(C)c1 (stereo not drawn),-10% (active)
13,CCOc1ccc(-n2c(/C=C/c3ccccc3)nc3ccccc3c2=O)cc1,136%
14,COc1ccc(-c2nc(CN3C(=O)CN=C(c4ccccc4)c4ccccc43)c(C)o2)cc1,93%
15,CCC(C)N1CCN(Cc2ccccc2)CC1 (stereo not drawn),111%
16,CSc1nc2ccccc2c(=O)n1-c1ccccc1C,107%
17,COc1ccc(CN2CCNCC2)cc1,98%
18,Cc1cccc(-c2nc(CN3C(=O)CN=C(c4ccccc4)c4ccccc43)c(C)o2)c1,2% (active)
19,CCOc1ccc2nc(NC(=O)c3cccn(Cc4ccc(C)cc4)c3=O)sc2c1,76%
20,O=S1(=O)N(Cc2ccccc2)CCCN1Cc1ccc(F)cc1Cl,76%
21,Nc1c(C(=O)Nc2ccc(Cl)c(C(F)(F)F)c2)sc2nc3c(cc12)N1CCC3CC1,1% (active)

# From PubChem BioAssay AID463173 (ICCB-Longwood Screening Facility, Harvard Medical School, 2010)
